Potency data for 29 compounds are collected here from PubChem BioAssay (NCATS).

Records with an inconclusive call do not appear. A number with no mark means an inactive call. Calls of active or inactive are those of the source. The call rests on the fitted dose curve; in most records, active means well fitted curve in the direction sought with a large enough effect; inconclusive means small, poorly fitted or top-dose-only effect, or another doubt; inactive means no such curve, though single readings can be large; an effect the other way counts as inactive or inconclusive.

Test [1] is described as follows: qHTS for Inhibitors of the Aldehyde Dehydrogenase Family (ALDH1A2, ALDH1A3, ALDH2, ALDH3A1) (AID 2061307). Further: nearly all actives have a fitted effect of over 50% in size. On Potency: test system not described further here; potency means the concentration at half of the fitted maximal effect. For orientation: In qHTS, concentration-response curves come from the screen itself.
Test [2] concerns the target Aldehyde dehydrogenase, mitochondrial (Homo sapiens) (UniProt P05091). Put plainly: qHTS for Inhibitors of the Aldehyde Dehydrogenase Family (ALDH2) Primary screen (AID 2061308). Further: nearly all actives have a fitted effect of over 55% in size. Further: potency means the concentration at half of the fitted maximal effect.
Test [3] concerns the target Retinaldehyde dehydrogenase 3 (Homo sapiens) (UniProt P47895). Put plainly: qHTS for Inhibitors of the Aldehyde Dehydrogenase Family (ALDH1A3) Confirmatory screens (AID 2061311). Further: nearly all actives have a fitted effect of over 60% in size. Further: potency means the concentration at half of the fitted maximal effect.
Test [4] addresses Retinal dehydrogenase 2 (Homo sapiens) (UniProt O94788). Put plainly: qHTS for Inhibitors of the Aldehyde Dehydrogenase Family (ALDH1A2) Confirmation screens (AID 2061314). Further: nearly all actives have a fitted effect of over 65% in size. Further: potency means the concentration at half of the fitted maximal effect.
Test [5] concerns the target Retinaldehyde dehydrogenase 3 (Homo sapiens) (UniProt P47895). As to the kind of experiment: qHTS for Inhibitors of the Aldehyde Dehydrogenase Family (ALDH1A3) Primary screen (AID 2061315).
Test [6] deals with Aldehyde dehydrogenase 1A1 (Homo sapiens) (UniProt P00352). Put plainly: qHTS for Inhibitors of the Aldehyde Dehydrogenase Family (ALDH1A1) Confirmatory screens (AID 2061316). Further: potency means the concentration at half of the fitted maximal effect; nearly all actives have a fitted effect of over 65% in size.

Take `COc1ccc(C2Nc3ccccc3C(=O)N2Cc2ccccc2)cc1COc1ccc(C#N)cc1` (stereo unspecified): the Potency in test [1] was 1.01 µM (active); in test [3], 12.6 µM (active); in test [4], 0.896 µM (active). In addition, the Potency result in test [2] and in test [5] was “inactive” each time.

Turning to `Cc1[nH]cnc1C[C@H]1CCc2c(C)c3ccccc3n2C1=O`, the figures for the Potency in test [1], in test [3] and in test [4] were 8.96 µM (active), 3.18 µM (active) and 11.3 µM (active), respectively. The Potency result in test [2] and in test [5] was “inactive” each time.

With `COc1ccc2nc(-c3ccc(F)cc3)sc2c1`, the Potency in test [1] was 5.38 µM (active). In addition, the Potency entry in test [2] was “inactive”.

As to `O=C(O)c1ccc(O)c2ncc(N3CC(N4CCOCC4)C3)cc12`, the Potency result in test [1], in test [2] and in test [5] was “inactive” throughout. Also, the results for the Potency in test [3] and in test [4] were 12.7 µM (active) and 15.9 µM (active), respectively.

As to `Cc1ccc(S(=O)(=O)Nc2cc(F)ccc2C(=O)Nc2nc(-c3ccccc3)cs2)cc1`, the Potency in test [1] is 0.224 µM (active); in test [4] it was 5.04 µM (active). Moreover, the Potency result in test [2], in test [3] and in test [5] was “inactive” each time.

On to `Cc1ccc(CNc2ccc(N3CCCCC3)cc2)cc1`, for which the Potency in test [1] is 11.3 µM (active); in test [3], 20.1 µM (active); in test [4], 28.3 µM (active). The Potency entry in test [2] is “inactive”.

Regarding `CN1c2cc(C(=O)Nc3ccc(N4CCOCC4)cc3)ccc2C(=O)N2CCCCC21` (stereo unspecified), in test [1], the Potency result is “inactive”.

With `CCOc1ccc2[nH]c(=O)c(CN(Cc3nnnn3Cc3ccco3)C3CCCCC3)cc2c1`, the Potency in test [1] was 0.896 µM (active).

As for `Oc1ccc(COC2CCN(Cc3ccccc3)C2)c2cccnc12` (stereo unspecified), the Potency entry in test [1], in test [2], in test [4] and in test [5] was “inactive” in each case. The Potency in test [3] was 12.7 µM (active).

Take `O=C(c1ccco1)N1CCN(c2nc(-c3ccc(Br)cc3)cs2)CC1`: the Potency in test [1] is 3.98 µM (active); in test [3], 15.8 µM (active). Further, the Potency result in test [2], in test [4] and in test [5] was “inactive” throughout.

For the compound `Cc1ccccc1OCC(O)Cn1c(NCc2ccccc2)nc2c1c(=O)n(C)c(=O)n2C` (stereo unspecified), the Potency entry in test [1] is “inactive”.

Consider `COc1ccc(-n2nc(C(=O)Nc3ccc(Cl)cn3)c3c4ccccc4n(C)c3c2=O)cc1`, for which the Potency entry in test [1] was “inactive”.

Regarding `Oc1ccccc1C1Nc2cccc3cccc(c23)N1`, the Potency entry in test [1] and in test [2] was “inactive” throughout. For the same compound, the Potency in test [3] was 12.7 µM (active).

In the case of `Cc1cc(=O)n2[nH]c(NC(=O)c3ccccc3C)nc2n1`, the Potency result in test [1] is “inactive”.

Regarding `CC(=O)Nc1sc2c(c1-c1nc3ccccc3o1)CCN(C(C)C)C2`, the figures for the Potency in test [1] and in test [3] were 7.08 µM (active) and 12.6 µM (active), respectively. For the same compound, the Potency result in test [2] is “inactive”.

For `Cc1ccc2nc3sc(C(=O)NCCCN(C)C)cc3cc2c1`, the Potency was 12.1 µM (active) in test [1] and 21.5 µM (active) in test [3]. Further, the Potency entry in test [2] is “inactive”.

For the compound `O=C(O)c1ccc(-c2noc(-c3cccc(F)c3)n2)cc1`, the Potency in test [1] was 1.52 µM (active). Further, in test [2], the Potency result is “inactive”.

With `Cc1ccc(CNc2ccc(N3CCN(C)CC3=O)cc2)cc1`, the Potency result in test [1] and in test [2] was “inactive” throughout.

In the case of `O=C(O)c1cccc(S(=O)(=O)N2CCC(n3nnc4cc(C(F)(F)F)ccc43)CC2)c1`, the Potency result in test [1] is “inactive”.

Regarding `NCC(=O)Nc1ccc2c(c1)Oc1cc(NC(=O)CN)ccc1C21OC(=O)c2ccccc21`, in test [1], the Potency result is “inactive”.

On to `CC1(C)CC[C@]2(C(=O)O)CC[C@]3(C)C(=CCC4[C@@]5(C)C[C@@H](O)[C@H](O)[C@@](C)(CO)C5CC[C@]43C)[C@@H]2[C@@H]1O` (stereo partly specified), for which the Potency result in test [1] and in test [2] was “inactive” each time. In addition, in test [3], the Potency is 11 µM (active).

As to `Oc1ccc(COc2cccc3ccccc23)c2cccnc12`, the Potency entry in test [1] and in test [2] was “inactive” throughout. Further, in test [3], the Potency was 10.1 µM (active).

Consider `NCC(CNc1nc(Nc2cccc(NC(=O)N3CCCC3)c2)ncc1I)C(=O)c1cccs1` (stereo unspecified), for which, in test [1], the Potency entry was “inactive”. Also, the Potency in test [2] is 20 µM (active).

`CCN1C(=O)c2ccccc2S(=O)c2ccc(C(=O)NCc3ccccc3Cl)cc21` (stereo unspecified): the Potency in test [1] was 12.7 µM (active).

As for `Cc1nc(SCCc2nc3ccccc3[nH]2)c2oc3ccccc3c2n1`, the Potency entry in test [1] is “inactive”.

For `COc1ccc(-c2nn(-c3ccccc3)cc2C(=O)Nc2ccccc2OC)cc1`, the Potency entry in test [1] was “inactive”.

For `COc1cccc(C2c3c(ncn(-c4ccccc4)c3=N)Oc3ccc4ccccc4c32)c1` (stereo unspecified), the Potency entry in test [1], in test [2] and in test [5] was “inactive” throughout. In addition, the Potency in test [3] is 11.3 µM (active); in test [4] it was 12.7 µM (active).

`c1cc2c(cc1CNc1ccc(N3CCCCC3)cc1)OCO2`: the Potency in test [1] and in test [3] was 12.7 µM (active) in each case. The Potency result in test [2] is “inactive”.

On to `CN(CC(=O)Nc1cccc(N2CCOCC2)c1)Cc1c(O)ccc2ccccc12`, for which the Potency in test [1] was 5.65 µM (active); in test [3], 12.7 µM (active); in test [4], 11.3 µM (active); in test [6], 4 µM (active). Further, the Potency entry in test [2] and in test [5] was “inactive” throughout.
